The results in this text go back to the supplement of paper PMC6555819.

The subject of the experiment is VDR:RXRa (NR concentration 270 nM, RXRa partner concentration 90 nM). The experiment can be described thus: PBM binding z-score (relative to random genomic background probes); higher = stronger binding; sequences stand for … in GC…GCGATTGACAGCGTAGAATGAAGG
How it is done: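 Protein-binding microarray (Agilent 4x180K custom design, double-stranded 60-nt probes: 5' GC cap, 34-nt variable region, 24-nt constant primer region; full probe sequence given). Purified or IVT nuclear receptor:RXRα heterodimers (3:1 NR:RXRα, mostly 270:90 nM) or homodimers were incubated for 1 h in PBS with 2% milk and no ligand, then detected with Alexa488 antibodies. Fluorescence from o1-orientation probes (~5 replicates averaged) was converted to z-scores against 500 random hg19 background probes. Variable regions are seed direct-repeat (DR0–DR5) sites, all their single-nucleotide variants and half-site ablations.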
In the case of CGTCAAAGTTCCAGGTAACGTAACAGAAAGCAGC, the PBM binding z-score is -0.14.

In turn, ATCTCTAGGTAAAGATAGTTCAGTCAATGCAAAT registered a PBM binding z-score of 0.723.

As to GATACAGGGTCAGCTAGAGGCCAGCGTATGGAAA, the PBM binding z-score came to 3. For TCATATAGGTAAAGGTGAAAGTGGAACGATATGA the value was 1.05; for TCTATTAATTGATTAGGGCAACCGAAACAGCGGA, 0.405. For TCGAGTAGGTTAGGGACATTCAGAATGGCGTCGA the value was -0.0636. As for GCTATTAGTTGAAAGGGCAGCCGAATGATTCTCG, the figure is 0.0527; as for CGTTAAAGTTCAAGGTAACGTAACAGAAAGCAGC, 3.02. Consider CCTCACGGGTCACGAGGTTATAGCACGACGAGCG, for which the PBM binding z-score was 4.79. As to ATCTCTAGGTAAAGATAGTTCAGTGGATGCAAAT, the PBM binding z-score was 0.451. As for CCTATTAGTTGACCATAAGGGCAATCGAAGCTCG, the figure is 0.713; as for TAGCCTATGTCATGGGCCAGTATACCACGCGAAC, -0.365; as for GCCTATAGGTAATACAAGGTGAAAGTCCGATTGT, 0.256. With ACTGACAGGTGATGAAGGTAACTCAGGCTATCAT, the PBM binding z-score is 0.103. Sequence CAAACTAGCTCAAGAGGTCAAAGTCCGCTTCCCG returned a PBM binding z-score of 4.96. ACTTACGGGTCACCGAGGTTATAGCACGCGTATA displayed a PBM binding z-score of 7.82.

As to GCGACTGGGGCATCAGCAGGTTACCACAACTTAA, the PBM binding z-score is -0.211. For CTCGAAAGTTCGGTTGAGGTGAGTATACGGATAA the value was 0.728; for CGAACTAGGTCAGTACAGGACAGTGAAGGATGAT, 0.713.

In turn, GCTAGTTGGTCAGTAAAAGGTCATACACCGGTCG returned a PBM binding z-score of 3.69. AGAATGAGGTTAAGAGCAGGGAAACAGAATACAT returned a PBM binding z-score of 0.967. As for TCATATAGGTACACAGGTGAAAGTCCGTAAGTTA, the figure is 1.32; as for CAAACTAGGTCACCGGAAGGTCAAAGTCCGCATG, 6.25. ATCGAAAGGTCGTGAGGCGAGTATACAGAAAGGC displayed a PBM binding z-score of 3.18. For AACGAAAGGTCGAGGTGAGTATAGAGAAAGGGAA the value was 2.85.

Take CCTTACGGGTCACTCCACGTTATAGCATCGGAGT: the PBM binding z-score was found to be 2.65. As for TCTATTAGTTGAAGGGCAACCGTCGAGTCCGTTT, the figure is 0.884; as for CCTACTGGGCCATTAGGTCATTGATATCAACGTT, 1.47.

For the sequence CCTAGCAGGCCAATCTGGGTCCCTCAAGGCTTGA, the PBM binding z-score was -0.831. As for ACGGACAGGTGAGTGAAGGTAACTCAGCTGGACG, the figure is -0.381; as for TCTATTTGGTCAAAGGTCACACACTCGAAATGCG, 5.41; as for CGTCCAAGGTCAATGATAGGTCAGTGAAAGCATT, 5.02. For the sequence TCTATTAGTTGAAGGGCTACCGACGAGTCCGTTT, the PBM binding z-score was found to be 0.745. As for TCTAGTTGTTCACGGAGGTCACACACGACGGGTA, the figure is 4.1. As for CCTATTAGTGGACCATAAGGGCAACCGAAGCTCG, the figure is 0.134; as for CAAACTAGGTCAAGCGGTCAAAGTCCGCTTCCCG, 2.99; as for AGCACGAGGGCACGCTGAGTTGATAGCAGAGTAG, 2.17. For ACAGACAGGTGAGTGAAGGTATCTCAGCTGGACG the value was -0.617; for CGCACGAGGGCATGAGTTGATAGCAAATGCCGAT, 1.27; for AATACAGGGTCATCGTAGGCCATAGTACGCACAG, 5.58.
